# According to the supplement of paper PMC6555819:
# System: THRa homodimer (NR concentration 90 nM)
# Assay: PBM binding z-score (relative to random genomic background probes); higher = stronger binding; sequences stand for … in GC…GCGATTGACAGCGTAGAATGAAGG
# In short: (§1)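 The probes on custom Agilent 4×180K protein-binding microarrays were double-stranded, with 34-nt variable regions bearing direct-repeat seeds, single-nucleotide variants, half-site ablations and random human genomic background sequences. Incubation lasted 1 h with ligand-free nuclear receptor dimers in PBS pH 7.4, 2% milk, 0.02% Triton X-100, 1 mM DTT, 0.2 mg/mL BSA and 0.4 mg/ml salmon testes DNA. Antibodies against each partner (one per run) detected bound dimers, and fluorescence scans were regression-normalized. Binding z-scores take the random background probes as reference.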
row,Sequence,PBM binding z-score
1,ATATGTAGGTTAGATCCGGGTCATTCAGGCTATG,2.08
2,AGTCAAAGTTCACTAGGTAACGTCAGATTCAGCT,0.43
3,CATACAGGGTCAGCTAGGCCATAGTAGGGACGGC,0.737
4,ATCTCTAGGTAAAACTCAGTTCAGTGAAGAACGC,0.901
5,ATCTCTAGGGAAAGTTCAGTGAAAGATCGATAGA,0.0589
6,GATACAGAGTCAAGGCCAGAGTACGCGTATTGAT,-0.438
7,GGAACGAGGGCATAGTTGATAGCATCTGTCGACG,-0.185
8,TAGCCTAGGTCATTCAGGGGCCCGTATAGAAAGC,0.839
9,CCTCGGAGGACAGAAGGTCAGAGCGGTCCGCTTT,-0.136
10,CCTAGTTGGTCAGGACGTCACACACCGGATATGA,1.03
11,CCTCGGAGGACAGAAGGTCAGAGATGTCCGCTTT,-0.116
12,CGTCCAAGGTCTGAGAGGTCAGTGAATGCCGAGT,1.29
13,ATCTCTAGGTACAAGTTCAGTGAATCCCGAGGAT,0.457
14,GCAGAAAGGTGAAACGCAGGTAACTCAGGGTGGC,-0.396
15,GCTAGCAAGCCATTTGGGTCACTCAATGACGGGC,0.353
16,CGAACTAGGTCATTGACAGGACAGGGAATAGTAA,1.01
17,ACAGGCAGGTGAGTGAAGGTAACTCAGCTGGACG,-0.451
18,CAAACTAGGTTAAGAGGTCAAAGTCCGCTTCCCG,1.83
19,TCGAGTAGGTTACCAATGGGGCATCCAGCTTTCT,-0.638
20,TACCCTAGGTCATGCGGGCCAGTATAGTGTCGGC,1.48

row,Sequence,PBM binding z-score
1,CTCGAACGGTCGTGCTCAGGTGAGTATACCAAAC,0.536
2,TATACAGAGTCAAAGGCCAGAGTACGAATGTCGA,-0.776
3,TCTTGTAGATCAGCAGGGTAAGAAAGCTGGCCAA,-0.567
4,ACTATTGGTTGACTTAGGGCAACCGATACGACGC,0.213
5,CGTCCAAGGTCAGAGAGGTCAGTGATTGCCGAGT,3.03
6,CCTACTGGGCCAAAAAGGTCACTGATGCCGATAA,0.702
7,CCTCGGAGGACAACACGAGGTCAGAGCTGCCAGA,2.8
8,CGAACGAGGGCTTGAGTTGATAGCAAATGCCGAT,-0.618
9,AGTCAAGGTTCAGGACGAGGTAACGTAAAGCACG,1.75
10,CGAACTAGGTCAGAACAGGACAGGGAAGGATGAT,0.578
11,CCTACTGGGCCACGAAAGGACATTGATTCAGTGA,0.069
12,AGAACGCGGGCAATGAGTTGATAGCACGGGTGGC,-1.04
13,CCTCGGAGGATAACAGGAGGTCAGAGCTGCCAGA,0.791
14,ATATGTAGGTTACACCCGGGTCATTCAGGCTATG,2.45
15,AGAATGAGGGTATACGTAGATCAGGGAAGAAAGT,0.0652
16,CCTACTTGGCCAAAGGTCATTGATTCCAATGCTC,1.25
17,ACTCGGAGGACACAGGTCAGAGCTACGCCAGTGA,0.77
18,AGAATGAGGTTATTCGTAGATCAGGGAAGAAAGT,0.475
19,TAGCCTAGGTCAGATCGGGACAGTATACGCTATA,0.686
20,CGAACTAGGTCAGAACAGGGCAGTGAAGGATGAT,0.148

# System: VDR homodimer (NR concentration 270 nM)
# Assay: as above
# In short: as §1
row,Sequence,PBM binding z-score
1,ATATGTAGGTTAGATCCGGGTCATTCAGGCTATG,1.71
2,AGTCAAAGTTCACTAGGTAACGTCAGATTCAGCT,3.7
3,CATACAGGGTCAGCTAGGCCATAGTAGGGACGGC,1.1
4,ATCTCTAGGTAAAACTCAGTTCAGTGAAGAACGC,2.13
5,ATCTCTAGGGAAAGTTCAGTGAAAGATCGATAGA,1.68
6,GATACAGAGTCAAGGCCAGAGTACGCGTATTGAT,-0.0653
7,GGAACGAGGGCATAGTTGATAGCATCTGTCGACG,1.18
8,TAGCCTAGGTCATTCAGGGGCCCGTATAGAAAGC,1.32
9,CCTCGGAGGACAGAAGGTCAGAGCGGTCCGCTTT,0.0325
10,CCTAGTTGGTCAGGACGTCACACACCGGATATGA,0.558
11,CCTCGGAGGACAGAAGGTCAGAGATGTCCGCTTT,0.382
12,CGTCCAAGGTCTGAGAGGTCAGTGAATGCCGAGT,2.01
13,ATCTCTAGGTACAAGTTCAGTGAATCCCGAGGAT,2.83
14,GCAGAAAGGTGAAACGCAGGTAACTCAGGGTGGC,-0.808
15,GCTAGCAAGCCATTTGGGTCACTCAATGACGGGC,-0.322
16,CGAACTAGGTCATTGACAGGACAGGGAATAGTAA,1.02
17,ACAGGCAGGTGAGTGAAGGTAACTCAGCTGGACG,-0.884
18,CAAACTAGGTTAAGAGGTCAAAGTCCGCTTCCCG,4.48
19,TCGAGTAGGTTACCAATGGGGCATCCAGCTTTCT,-0.823
20,TACCCTAGGTCATGCGGGCCAGTATAGTGTCGGC,1.26

row,Sequence,PBM binding z-score
1,CTCGAACGGTCGTGCTCAGGTGAGTATACCAAAC,-0.528
2,TATACAGAGTCAAAGGCCAGAGTACGAATGTCGA,0.0199
3,TCTTGTAGATCAGCAGGGTAAGAAAGCTGGCCAA,-0.255
4,ACTATTGGTTGACTTAGGGCAACCGATACGACGC,-0.0545
5,CGTCCAAGGTCAGAGAGGTCAGTGATTGCCGAGT,5.48
6,CCTACTGGGCCAAAAAGGTCACTGATGCCGATAA,1.53
7,CCTCGGAGGACAACACGAGGTCAGAGCTGCCAGA,1.85
8,CGAACGAGGGCTTGAGTTGATAGCAAATGCCGAT,-0.163
9,AGTCAAGGTTCAGGACGAGGTAACGTAAAGCACG,2.25
10,CGAACTAGGTCAGAACAGGACAGGGAAGGATGAT,0.472
11,CCTACTGGGCCACGAAAGGACATTGATTCAGTGA,-0.0244
12,AGAACGCGGGCAATGAGTTGATAGCACGGGTGGC,0.678
13,CCTCGGAGGATAACAGGAGGTCAGAGCTGCCAGA,0.96
14,ATATGTAGGTTACACCCGGGTCATTCAGGCTATG,2.67
15,AGAATGAGGGTATACGTAGATCAGGGAAGAAAGT,0.45
16,CCTACTTGGCCAAAGGTCATTGATTCCAATGCTC,2.51
17,ACTCGGAGGACACAGGTCAGAGCTACGCCAGTGA,0.0264
18,AGAATGAGGTTATTCGTAGATCAGGGAAGAAAGT,1.07
19,TAGCCTAGGTCAGATCGGGACAGTATACGCTATA,-0.152
20,CGAACTAGGTCAGAACAGGGCAGTGAAGGATGAT,0.0633
